Source: PubChem BioAssay (several laboratories)
The list is not random: actives were taken first. Their share in the collection is about 3.8%.
ADAM17 inh = ADAM17 inhibitors, primary screen, biochemical, QFRET; recombinant ADAM17, EDANS/DABCYL FRET peptide cleavage; hit rate 0.83% among 370,000; inhibition, % at 6.95 µM; Disintegrin and metalloproteinase domain-containing protein 17 (Homo sapiens), P78536;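 active = inhibition above the mean of compounds lying between control limits plus 3 SD, set per campaign, cut at about 8.5% in these data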;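 note: 0% = DMSO-only wells as the low control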
KLK7 zymogen act = proKLK7 zymogen activators, primary screen, biochemical, fluorescence intensity; hit rate 0.9% among 370,000; AID 652039, 2013; purified proKLK7, EDANS-DABCYL substrate fluorescence; 100% is mature enzyme control, 0% vehicle; activation, % at 7 µM;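 active = activation above the mean of all tested compounds plus 3 SD, computed per campaign excluding outliers beyond control limits, cut at about 13% in these data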
Target sequence (P49862 whole entry, looked up): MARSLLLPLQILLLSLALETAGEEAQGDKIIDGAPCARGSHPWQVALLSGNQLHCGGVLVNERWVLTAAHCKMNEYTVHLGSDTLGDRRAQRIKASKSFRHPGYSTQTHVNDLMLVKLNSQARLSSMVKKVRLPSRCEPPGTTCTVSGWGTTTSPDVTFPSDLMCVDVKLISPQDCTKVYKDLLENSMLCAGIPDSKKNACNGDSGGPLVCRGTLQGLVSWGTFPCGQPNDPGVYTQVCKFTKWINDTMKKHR
ADAM10 inh = human ADAM10 inhibitors, primary screen, biochemical, QFRET, HTS; Disintegrin and metalloproteinase domain-containing protein 10 (Homo sapiens), O14672; recombinant ADAM10, EDANS/DABCYL FRET peptide cleavage, 3 h; inhibition, % at 7 µM; hit rate 0.62% among 370,000; AID 720582, 2013;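 active = inhibition above a per-campaign cutoff equal to the mean of compounds falling between control-based bounds plus 3 SD, cut at about 20% in these data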;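 note: 0% = DMSO wells while the 100% control is not disclosed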
Ecoli rRNA inh = reduced GFP signal of wild-type E. coli, primary screen, bacterial rRNA inhibitor project, GFP/RFP fluorescence, OD600, single point. E. coli WT GFP vs humanized-ribosome RFP mutants, 24 h; hits give low values; DMSO median 0, no signal -100. GFP signal change (wild-type ribosome), % (no concentration beside the values). hit rate 1.6% among 350,000. AID 720706, 2013;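 active = significant combined selectivity score with lowered wild-type GFP, culture density cut under 30%, mutant RFP and density less affected; inactive = any of these conditions unmet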
FGF22 binding = binders of human FGF22 protein, primary screen, FGF22 synaptogenesis inhibitor project, biophysical, thermal shift, single point | activity (Tm shift, normalised), % at 9.99 µM | recombinant FGF22 thermal shift, SYPRO orange fluorescence; percent of sucrose octasulfate shift, DMSO zero | hit rate 1.5% among 340,000 | Fibroblast growth factor 22 (Homo sapiens), Q9HCT0;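 active = mean Tm shift, scaled 0 neutral to 100 positive control, at about 1.3% or above, every replicate too, limit read from the data; inconclusive = no clear call, values can overlap the other calls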
Target sequence (Q9HCT0 whole entry, looked up): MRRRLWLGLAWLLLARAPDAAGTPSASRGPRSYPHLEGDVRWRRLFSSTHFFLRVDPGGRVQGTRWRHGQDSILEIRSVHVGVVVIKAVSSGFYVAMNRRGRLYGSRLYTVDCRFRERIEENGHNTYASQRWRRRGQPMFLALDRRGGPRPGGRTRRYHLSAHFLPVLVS
AID977621 = growth inhibition of wild-type GFP E. coli, dose response, H69 mutant RFP, cherry-pick | shares compounds with Ecoli rRNA inh | E. coli wild-type GFP strain growth, fluorescence, 24 h | activity change, negative = inhibition at 50 µM | 1,900 tested, under 10 active | AID 977621, 2014;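 active = Wild-type ribosome reporter drop at least double the humanized mutant ribosome reporter drop, growth loss under a set limit; inconclusive = no clear call, values can overlap the other calls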;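 note: wild-type GFP and H69 mutant RFP strains grown together 50/50 in each well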
AID977628 = E. coli growth inhibition, wild-type GFP versus h24 humanized RFP strain, dose response, h24 mutant RFP vs wild-type GFP, cherry-pick | 1,900 tested, under 10 active | shares compounds with Ecoli rRNA inh | E. coli WT GFP strain growth, fluorescence, 24 h | activity change, negative = inhibition at 50 µM;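 active = compound lowering the normal-ribosome reporter at least twice as much as the humanized-ribosome reporter, growth loss under a set limit; inconclusive = no clear call, values can overlap the other calls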;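 note: wild-type GFP and h24 humanized RFP strains co-cultured 1 to 1 per well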
The depositor's hits bear a star; ? = inconclusive; · = no result shown.

SMILES | ADAM17 inh | KLK7 zymogen act | ADAM10 inh | Ecoli rRNA inh | FGF22 binding | AID977621 | AID977628
Cc1csc(SCc2nc3scc(-c4ccccc4)c3c(=O)[nH]2)n1 | -3 | 0 | 7 | -24* | 0 | 0.6 | -8.5
COc1ccc(NC(=O)Nc2cccc3c2O[C@H](CN(C)S(=O)(=O)c2ccc(Cl)cc2)[C@H](C)CN([C@H](C)CO)C3=O)cc1 | · | · | · | -18 | 0 | -15 | ?
CCc1cc2c(=O)n(Cc3ccccc3)c(SC3CCOC3=O)nc2s1 (centres undefined) | -3 | 0 | 3 | -24* | 0 | -17 | ·
COc1ccc(S(=O)(=O)Nc2ccc3c(c2)C(=O)N([C@@H](C)CO)C[C@@H](C)[C@H](CN(C)S(=O)(=O)c2ccc(C)cc2)OCCCC[C@@H](C)O3)cc1 | · | · | · | -1 | -1 | · | ·
CN(CCOc1ccccc1)S(=O)(=O)c1ccccc1C#N | -2 | -1 | 1 | -22* | 0 | -14 | -19
CC(C(=O)Nc1ccc2c(c1)OCCO2)c1ccc([N+](=O)[O-])cc1 (centres undefined) | -7 | 1 | 8 | 3 | 0 | · | ·
Cc1ccccc1CSc1nnc(-c2ccccn2)n1C | -19 | 0 | -41 | -21* | 0 | -7.2 | ?
C[C@H](CO)N1C[C@H](C)[C@H](CN(C)C(=O)C2CC2)Oc2cc(/C=C/c3ccccc3)ccc2S1(=O)=O | · | · | · | -5 | -1 | · | ·
O=C(Nc1ccc(SC(F)F)cc1)C12CCC(CC1)C2 | 3 | 0 | -10 | 13 | 0 | · | ·
CC1CCCC(C)N1CCCNC(=O)CN1C(=O)COc2ccc(S(=O)(=O)N3CCOCC3)cc21 (centres undefined) | 0 | 0 | -4 | 1 | 0 | · | ·
C=C1c2cc3c(cc2NC(=S)N1Cc1ccccc1)OCO3 | -11 | -3 | -19 | -27* | 0 | -7.9 | -3.8
Cc1c(C)c2ccc(OCC(=O)c3ccccc3)cc2oc1=O | -38 | -5 | -88 | 5 | 0 | · | ·
O=C(O)c1cccc2c1-c1ccc([N+](=O)[O-])cc1C2=O | -6 | 0 | -6 | -19* | 0 | -22 | -8
O=C(Nc1ccc2nc3ccccc3nc2c1)c1ccc(Br)cc1 | -4 | 0 | -8 | · | · | · | ·
OC[C@@H]1[C@H](c2ccc(C#Cc3ccccc3)cc2)[C@H]2CN(Cc3cncnc3)CCCCN12 | · | · | · | 5 | 0 | · | ·
CO[C@H]1CN(C)C(=O)c2cc(NC(=O)CC(F)(F)F)ccc2OC[C@@H](C)NC[C@@H]1C | · | · | · | 1 | · | · | ·
O=C(Nc1ccc(Cl)c(Cl)c1)N[C@H]1CC[C@@H](CCn2cc(C3CCCCC3)nn2)O[C@@H]1CO | · | · | · | -44* | 0 | · | ?
CO[C@@H]1CC[C@@H]2CCOc3c(C#N)cccc3C(=O)N(C)[C@H](C)C(=O)N(C)C[C@@H]1O2 | · | · | · | 2 | 0 | · | ·
COc1ccc2c3c(n(C)c2c1)[C@@H](CO)N(C(=O)Nc1ccc(F)cc1)CC31CCN(S(=O)(=O)c2cccs2)CC1 | · | · | · | 3 | 0 | · | ·
Cc1cc(C(=O)OCC(=O)Nc2cccc(S(N)(=O)=O)c2)c2ccccc2n1 | -6 | -1 | -14 | -20* | 0 | -6.5 | ·
CCN1C(=O)c2cccc3c(S(=O)(=O)Nc4ncccc4C)ccc1c23 | -11 | 5 | -43 | · | · | · | ·
CC(C)Sc1sc(C(=O)O)c(-c2ccc(Cl)cc2)c1C#N | -5 | -4 | 11 | -43* | 0 | -7.9 | ·
CNC[C@@H]1Oc2ccc(NS(C)(=O)=O)cc2C(=O)N(C)C[C@@H]1C | · | · | · | -2 | · | · | ·
COc1cc(CC(=O)NCC2COc3ccccc3O2)cc(OC)c1OC (centres undefined) | -2 | 0 | -3 | 10 | 42 | · | ·
Cc1onc(-c2c(Cl)cccc2Cl)c1C(=O)Nc1ccc(Cl)cn1 | -5 | 0 | -5 | -20* | 0 | -0.98 | -3
SMILES | ADAM17 inh | KLK7 zymogen act | ADAM10 inh | Ecoli rRNA inh | FGF22 binding | AID977621 | AID977628
O=C(CC(c1ccccc1)(c1ccccc1)c1ccccc1)N[C@@H](Cc1ccccc1)C(=O)O | -4 | 0 | -1 | -13 | -1 | · | ·
Cn1c(CC2C(=O)Nc3ccc(Br)cc32)nc2ccccc2c1=O (centres undefined) | -2 | 1 | 1 | -29* | 0 | -1.9 | 3.7
O=C(CSc1nnc(-c2ccccc2F)n1C1CC1)Nc1cccnc1Cl | -1 | 0 | 2 | -16* | 0 | -8.9 | -6.6
S=C(c1ccc(-c2ccc(Br)cc2)o1)N1CCCCC1 | -2 | 0 | 3 | -20 | 0 | · | ·
O=C(CCNc1cccc(Cl)c1)c1cccs1 | 5 | 0 | 4 | -20* | 0 | -12 | -7.1
CCC1=NN(C(=O)C(=O)Nc2ccccc2OC)C(O)(C(F)(F)F)C1 (centres undefined) | 1 | 0 | 4 | · | · | · | ·
COc1ccc(-c2nc3ccc(Cl)cn3c2Cc2cccc(F)c2)cc1OC | -28 | -8 | -93 | -21* | 0 | ? | ·
Cc1ccc(NC(=O)C2C(c3ccccc3)C2(Cl)Cl)c(C)c1 (centres undefined) | 6 | 0 | 12 | · | · | · | ·
Cc1ccccc1S(=O)(=O)N1C[C@H]2CON(C)[C@H]2C[C@H]1c1cccc(-c2ccc(C#N)cc2)c1 | 1 | 1 | 0 | -18* | 0 | ? | ·
COc1ccc(-c2cc(C(=O)N(C)CCc3ccc(OC)c(OC)c3)c3ccccc3n2)cc1 | -60 | -3 | -180 | -25* | 0 | ? | ·
C[C@@H]1CN([C@H](C)CO)C(=O)c2cccc(NC(=O)c3ccncc3)c2O[C@@H]1CN(C)S(=O)(=O)c1ccc(Cl)cc1 | · | · | · | -23* | 0 | · | ?
COc1cccc(C#Cc2ccc3c(c2)[C@H]2[C@H](CCN2C(=O)Cc2ccccc2)[C@H](CO)N3)c1 | · | · | · | -5 | · | · | ·
CC(CCc1ccccc1)NC(=O)CCC1CCCC1 (centres undefined) | -1 | -1 | 0 | -21* | 0 | -3.5 | -5.7
O=C(C[C@H]1CC[C@H]2[C@@H](COC[C@@H](O)CN2Cc2cc(F)ccc2F)O1)NCc1ccc(F)cc1 | · | · | · | -6 | 1 | · | ·
CCCNC(=O)N(C)C[C@H]1Oc2ncc(C3=CCCCC3)cc2C(=O)N([C@H](C)CO)C[C@H]1C | · | · | · | 0 | 0 | · | ·
CC(C)NC(=O)N(C)C[C@H]1Oc2ccc(NC(=O)Nc3ccc(C(F)(F)F)cc3)cc2C(=O)N([C@@H](C)CO)C[C@H]1C | · | · | · | 0 | 0 | · | ·
CCCc1ncc(CN2CCCC(C(=O)Nc3ccc(-c4cccc(OC)c4)cc3)C2)cn1 (centres undefined) | 1 | 0 | 9 | -5 | 0 | · | ·
